The list is not random: actives were taken first. Their share in the collection is about 5.7%.
AHR act: activates the human aryl hydrocarbon receptor; AHR-responsive luciferase reporter cells, luminescence; activation, % at 5 µM; 320,000 tested, 2.5% active; AID 2796; in the data active = activation above about 47%
Target sequence (P35869 whole entry, looked up): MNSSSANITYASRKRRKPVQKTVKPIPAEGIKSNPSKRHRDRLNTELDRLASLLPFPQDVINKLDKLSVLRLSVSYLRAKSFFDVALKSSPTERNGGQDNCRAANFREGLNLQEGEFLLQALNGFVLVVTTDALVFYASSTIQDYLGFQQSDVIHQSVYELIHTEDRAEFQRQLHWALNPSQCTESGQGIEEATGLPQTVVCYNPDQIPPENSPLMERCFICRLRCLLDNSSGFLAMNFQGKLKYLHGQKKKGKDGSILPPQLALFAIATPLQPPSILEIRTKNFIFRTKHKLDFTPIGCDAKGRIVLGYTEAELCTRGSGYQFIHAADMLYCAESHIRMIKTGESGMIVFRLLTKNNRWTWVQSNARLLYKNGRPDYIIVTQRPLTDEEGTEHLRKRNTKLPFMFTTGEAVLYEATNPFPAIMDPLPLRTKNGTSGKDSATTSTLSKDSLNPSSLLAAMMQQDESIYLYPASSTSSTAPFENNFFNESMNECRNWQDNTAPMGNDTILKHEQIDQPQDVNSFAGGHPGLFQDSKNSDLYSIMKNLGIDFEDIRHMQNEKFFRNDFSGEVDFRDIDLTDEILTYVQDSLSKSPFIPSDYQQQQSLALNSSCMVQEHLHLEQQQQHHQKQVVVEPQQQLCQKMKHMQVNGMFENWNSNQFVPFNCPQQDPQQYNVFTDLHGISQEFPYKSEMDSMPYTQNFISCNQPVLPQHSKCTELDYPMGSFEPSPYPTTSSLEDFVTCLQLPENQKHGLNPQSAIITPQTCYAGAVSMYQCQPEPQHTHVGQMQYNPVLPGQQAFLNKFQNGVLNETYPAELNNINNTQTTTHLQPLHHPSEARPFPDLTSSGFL
hcDAF12 agonist: activates DAF-12 receptor from parasite H. contortus. HEK293 hcDAF-12 lit1-tk-luc reporter, luminescence; 0% DMSO, 100% Δ7-dafachronic acid. activation, % at 6.8 µM. 370,000 tested, 1.4% active;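 active = activation above the mean of all tested compounds plus 3 SD, cut at about 5.5% in these data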
hgDAF12 agonist: activates the H. glycines DAF-12 receptor ligand-binding domain | HEK293 GAL4-hgDAF12 UAS-luciferase reporter, agonist luminescence; normalized to butyrate control | activation, % at 6.8 µM | 370,000 tested, 1.8% active | AID 687014;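 active = activation above a cutoff set at the mean of all screened compounds plus 3 SD, cut at about 10% in these data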
ssDAF12 agonist: S. stercoralis DAF-12 activation, primary screen; HEK293 ssDAF-12/GRIP1 lit1-tk-luc reporter, luminescence; % of 3 µM dafachronic acid response; activation, % at 6.8 µM; 370,000 tested, 1% active;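 active = activation above the mean over all tested compounds plus 3 SD, cut at about 0.9% in these data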
DAX1 inh-1: blocks DAX1 repression of SF-1 activated StAR promoter. HEK293T StAR-luciferase reporter, SF-1/DAX-1 repression relief. inhibition, % at 6.8 µM. 370,000 tested, 1.1% active. AID 652010;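 active = inhibition above the mean over all tested compounds plus 3 SD, cut at about 3.6% in these data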;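 also: higher inhibition means more luminescence from relief of DAX-1 repression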
DAX1 inh-2: NR0B1 (DAX1) inhibition; P51843; HEK293 Gal4-DAX1 luciferase reporter, luminescence; inhibition, % at 6.75 µM; 340,000 tested, 0.99% active;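 active = inhibition above the mean over all tested compounds plus 3 SD, cut at about 4.2% in these data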;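 also: inhibition shows as a rise in luminescence from relieved DAX1 repression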
hgDAF12 ag: hgDAF-12 agonism, confirmation assay. shares compounds with hgDAF12 agonist. HEK293 GAL4-hgDAF12 luciferase reporter, agonist mode; percent of butyrate response. activation, % at 6.8 µM. 3,300 tested, 80% active. AID 743050;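 active = mean activation over triplicate wells above the hit cutoff derived from the earlier primary screen, cut at about 11% in these data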
LXR ag 2: counter-screen for DAF-12 agonists: agonists of human LXR-beta. shares compounds with hgDAF12 agonist. HEK293 Gal4-LXR luciferase reporter, 24 h. activation, % at 6.8 µM. 3,300 tested, under 10 active;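 active = mean activation of the triplicate above a set limit carried over from the primary screen, none filed active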
Each line names hits and unclear results; the compound was inactive in the other large screens (follow-up assays come after a bar, where shown).

Cn1c(NC(=O)c2ccco2)cc(=O)n(C)c1=O	none
COc1ccc(-c2csc(C)n2)cc1	none
CCOC(=O)c1cc(NC(=O)N2CCCc3ccccc32)c(C)nc1C	none
CN(C)c1ccc(/C=C2\CCCCC2=O)cc1	hgDAF12 agonist 17.7 | hgDAF12 ag 14.4 | LXR ag 2 inactive
Cc1cccc(C)c1NC(=O)C1(C)CCC(=O)N1C1CCN(Cc2ccccc2)CC1 (stereo not given)	none (no result: AHR act, DAX1 inh-2)
CC(c1ccc(NC(=O)OC(C)(C)C)cc1)c1cn(C)c2ccccc12 (stereo not given)	hcDAF12 agonist 5.7, hgDAF12 agonist 14 (no result: AHR act, DAX1 inh-2) | hgDAF12 ag inactive | LXR ag 2 inactive
Cc1ccc(NC(=O)c2ccccc2)cc1	hgDAF12 agonist 14 | hgDAF12 ag 17 | LXR ag 2 inactive
O=C(CN1CCCCC1)Nc1nnc(-c2ccc([N+](=O)[O-])cc2)s1	none
COc1cc(/C=C/C(=O)NC(=O)c2ccccc2O)ccc1OC(C)=O	hgDAF12 agonist 15 | hgDAF12 ag inactive | LXR ag 2 inactive
NC(=O)c1cccnc1Nc1cccc([N+](=O)[O-])c1	hgDAF12 agonist 14.3, DAX1 inh-2 4.3 | hgDAF12 ag inactive | LXR ag 2 inactive
CC(C)CN1C(=O)[C@]2(CC(=O)N(C)C2c2ccccc2)c2cc(-n3cc(C4=CCCCC4)nn3)ccc21 (stereo not given in full)	none (no result: AHR act, DAX1 inh-2)
COc1ccc(NC(=O)Nc2cccc(C)n2)cc1	hgDAF12 agonist 17.2 | hgDAF12 ag 12.5 | LXR ag 2 inactive
CCOc1ccc(NC(=O)c2ccco2)cc1	hgDAF12 agonist 15.0 | hgDAF12 ag 12.6 | LXR ag 2 inactive
Cc1oc(-c2cc(F)ccc2F)nc1CN(C)Cc1ccc2nccnc2c1	none
CC(C)(C)OC(=O)N1CCC[C@@H]1C(=O)N1CCC[C@H]1C(=O)NCc1ccccc1	none (no result: AHR act, DAX1 inh-2)
O=C(COCC(=O)NCc1ccccc1)NCc1ccccc1	none
COc1cc(Cl)c(C)cc1NC(=O)CN1CCN(C(=O)C2CC2)CC1	none (no result: hcDAF12 agonist, hgDAF12 agonist, ssDAF12 agonist, DAX1 inh-1)
c1coc(-c2nc(N=C3N=c4ccccc4=N3)[nH]c2-c2ccco2)c1	none (no result: AHR act)
Cc1noc(C)c1COc1ccc(C(=O)N2CCCC(C(F)(F)F)C2)cc1 (stereo not given)	none
O=C(C1CCC(=O)N(C2CC2)C1)N1CCN(c2cccc(Cl)c2)CC1 (stereo not given)	none (no result: AHR act)
O=C(C1CC(Cl)CN1S(=O)(=O)c1ccc(Cl)cc1)N1CCOCC1 (stereo not given)	none
O=C(c1cc(-c2ccc(Br)cc2)on1)N1CCCC1	hgDAF12 agonist 18.6 | hgDAF12 ag 14.8 | LXR ag 2 inactive
COC(=O)Cc1cc(=O)[nH]c(Nc2nc3ccccc3o2)n1	none
COc1ccc(OCc2ccc(/C=N\NC(=O)c3sccc3C)o2)cc1	hgDAF12 agonist 14 (no result: AHR act) | hgDAF12 ag inactive | LXR ag 2 inactive
Cc1ccc(NC(=O)c2ccc(Cl)c(N3C(=O)C=CC3=O)c2)cc1	hgDAF12 agonist 14, DAX1 inh-1 3.8 | hgDAF12 ag inactive | LXR ag 2 inactive
Nc1[nH]c(C(=O)c2ccccc2)c(-c2ccc3ccccc3c2)c1C(=O)NCc1ccc(F)cc1	none (no result: AHR act, DAX1 inh-2)
Cc1cc(NC(=O)c2nn3cccnc3c2Cl)no1	hgDAF12 agonist 14 | hgDAF12 ag 15 | LXR ag 2 inactive
C/C(=N/NS(=O)(=O)c1ccc(Br)cc1)c1cccc(NC(=O)C2CC2)c1	none (no result: AHR act)
O=C(c1cc(-c2ccccc2)on1)N1CCCCCC1	hgDAF12 agonist 13.3 | hgDAF12 ag 14.8 | LXR ag 2 inactive
CCOc1ccc2nc(NC(=O)c3ccco3)sc2c1	hgDAF12 agonist 16.1 | hgDAF12 ag 16.6 | LXR ag 2 inactive
COc1ccc(N2Cc3ccccc3C2)cc1Cl	hgDAF12 agonist 14 | hgDAF12 ag inactive | LXR ag 2 inactive
O=C(Nc1nc(-c2nc3ccccc3s2)cs1)c1ccco1	hgDAF12 agonist 18.9, DAX1 inh-1 4.5 | hgDAF12 ag inactive | LXR ag 2 inactive
COCCNC(=O)c1noc2c1CCc1cc(OC)ccc1-2	hgDAF12 agonist 14 | hgDAF12 ag 12 | LXR ag 2 inactive
CSC(=NC#N)N1CCN(C(c2ccccc2)c2ccccc2)CC1	none
O=C1Nc2ccccc2N=C(c2ccc3c(c2)OCO3)C1N(C(=O)c1ccnc2ccccc12)c1ccccc1 (stereo not given)	none (no result: AHR act, DAX1 inh-2)
